This is an account of results in PubChem BioAssay.

A short description of experiment [1]: P. berghei load reduction in hepatocytes – cell-based, HepG2, luciferase luminescence, HepG2 viability, primary screen (AID 624349; in the data active = parasite load remaining mostly below about 12%, no sharp cut-off; inactive = mostly above about 10%;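 also: 100% = mean of DMSO negative control wells on the same plate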). The conditions noted are these: P. berghei liver stage in HepG2, luciferase luminescence, concentration not given here; parasite load remaining: stronger effect = lower value; viability: measured here: HepG2 viability without parasites.
The nature of experiment [2]: signal quenchers or enhancers, Cy5 substrate/SSB – biochemical, NIH Clinical Collection, E. coli SSB, artefact control for HCV NS3 helicase inhibitor project (AID 743268). The conditions noted are these: Cy5-oligo bound E. coli SSB, fluorescence interference.
For experiment [3], the system named is Hepatitis C virus NS3 helicase. In words: blockers of NS3h binding to DNA – biochemical, fluorescence polarization, NIH Clinical Collection, primary screen (AID 743270). The conditions noted are these: NS3 helicase binding to Cy5-dT15 DNA, stronger effect = higher value, concentration not given here. A general note: Fluorescence polarisation rises when a labelled molecule tumbles more slowly, as on binding a larger partner.

Experiment [4] deals with Single-stranded DNA-binding protein (Escherichia coli (strain K12)) (UniProt P0AGE0). In words: SSB-ssDNA binding inhibitors – biochemical, fluorescence polarization, NIH Clinical Collection, counter-screen for HCV NS3 helicase inhibitor project (AID 743271; in the data active = inhibition above about 28%). The conditions noted are these: E. coli SSB-DNA binding, stronger effect = higher value, concentration not given here.
A short description of experiment [5]: compounds distorting NS3 helicase fluorescence signal – biochemical, NIH Clinical Collection, artefact control for HCV NS3 helicase inhibitor project (AID 743272).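 Also: HCV NS3 helicase with a Cy5 labelled single stranded DNA probe.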 The conditions noted are these: fluorescence interference counterscreen, HCV NS3 helicase assay; stronger effect = lower value.
The nature of experiment [6]: Wnt pathway potentiators raising nuclear beta-catenin – imaging, WNT3A-conditioned medium, mouse C2C12, NPC library, primary screen (AID 1117326; in the data active = nuclear beta-catenin stimulation mostly above about 4.2%, no sharp cut-off; inactive = mostly below about 10%). The following applies: stronger effect = higher value.
The test system of experiment [7] is Hepatitis C virus NS3 helicase. Nature of the experiment: blockers of NS3h binding to ssDNA – biochemical, fluorescence polarization, LOPAC1280 library, primary screen (AID 687035; in the data active = inhibition above about 37%). The following applies: Purified HCV NS3 helicase, Cy5-dT15 ssDNA binding fluorescence polarization; stronger effect = higher value; concentration not given here.
Experiment [8] in a line: compounds altering Cy5-DNA-NS3h complex signal – biochemical, LOPAC1280, artefact control for HCV NS3 helicase inhibitor project (AID 687037). The following applies: Cy5-DNA-NS3h complex fluorescence interference counterscreen.
The subject of experiment [9] is Neuropilin-2 / VEGF-C interaction (human). Nature of the experiment: small molecules blocking Neuropilin-2/VEGF-C interaction – biochemical, microplate binding format, z-score (AID 743281). The following applies: microplate NRP2/VEGF-C binding assay; stronger effect = lower value.

Each structure is given as a SMILES string. Several values for one entry are separate records, joined by “and”; a condition that tells them apart may be missing. Identical values can stand only once. Activity calls are given as the source filed them. Unless noted, no rule for the calls is given here.

The term viability denotes a read-out of living cells in per cent, often relative to untreated cells. By inhibition is commonly meant the relative decrease from the control value, in per cent. `Nc1nc(F)nc2c1ncn2[C@@H]1O[C@H](CO)[C@@H](O)[C@@H]1O`: the parasite load remaining in experiment [1] is 18.4% (inactive). Moreover, the viability in experiment [1] was found to be 114%. In addition, the fluorescence ratio was 1.01 (inactive) in experiment [2] and 1.02 (inactive) in [5]. Moreover, the values for the inhibition in [3] and in [4] were 1.36% (inactive) and -2.76% (inactive), respectively. Besides, the nuclear beta-catenin stimulation in experiment [6] (at 10 µM) is 0.3% (inactive); in experiment [6] (stimulation, at 2 µM) it was 2.3%.

In the case of `C[C@@H]1C[C@H]2[C@@H]3CCC4=CC(=O)C=C[C@]4(C)[C@@]3(F)[C@@H](O)C[C@]2(C)[C@H]1C(=O)CO`, the parasite load remaining in experiment [1] is 74.3% (inactive). Further, the viability in [1] was found to be 70.8%. Further, the results for the fluorescence ratio in [2] and in [5] were 0.96 (inactive) and 0.92 (inactive), respectively. For the same compound, the inhibition in experiment [3] and in experiment [4] was -1.97% (inactive) in each case. Also, the nuclear beta-catenin stimulation is -1.6% (inactive) in experiment [6] (at 10 µM) and 0.6% in experiment [6] (stimulation, at 2 µM).

As for `CO/N=C1\CN(c2nc3c(cc2F)c(=O)c(C(=O)O)cn3C2CC2)CC1CN` (centres undefined), the parasite load remaining in experiment [1] was 155% (inactive) and 46.4% (inactive). Further, the viability in experiment [1] is 85.7% and 106%. Further, the nuclear beta-catenin stimulation was 4.1% (inactive) in experiment [6] (at 10 µM) and 3.4% in experiment [6] (stimulation, at 2 µM).

Consider `CCN1CCCC1CNC(=O)c1cc(S(=O)(=O)CC)c(N)cc1OC` (centres undefined), for which, in experiment [1], the parasite load remaining was 79.8% (inactive). In experiment [1], the viability was found to be 68.8%. Further, the inhibition in experiment [7] was -3% (inactive); in [3] it was 0.4% (inactive); in experiment [4] it was -4.72% (inactive). Moreover, the fluorescence ratio (interference) in [8] was 0.9 (inactive). Also, the values for the fluorescence ratio in [2] and in experiment [5] were 1.05 (inactive) and 1.01 (inactive), respectively. Moreover, the z-score in [9] is -0.283 (inactive). In addition, the nuclear beta-catenin stimulation in experiment [6] (at 10 µM) was -0.8% (inactive); in experiment [6] (stimulation, at 2 µM), -0.8%.

Turning to `O=NN(CCCl)C(=O)NC1CCCCC1`, in [1], the parasite load remaining was 11.7% (inactive) and the viability was 78%. The nuclear beta-catenin stimulation in experiment [6] (at 10 µM) was 11.8% (inactive). In addition, the nuclear beta-catenin stimulation in [6] (stimulation, at 2 µM) was found to be 3.7%.

For the compound `O=c1oc2c(O)c(O)cc3c(=O)oc4c(O)c(O)cc1c4c23`, the parasite load remaining in experiment [1] is 130% (inactive). In experiment [1], the viability stood at 65.1%. Moreover, the nuclear beta-catenin stimulation in [6] (at 10 µM) is -1.4% (inactive); in experiment [6] (stimulation, at 2 µM), 2.3%.

In the case of `O=C(O)CCNC(=O)c1ccccc1`, the parasite load remaining in [1] is 140% (inactive). Moreover, the viability in [1] turned out to be 88.4%. Further, the nuclear beta-catenin stimulation is 3.5% (inactive) in experiment [6] (at 10 µM) and 0.2% in experiment [6] (stimulation, at 2 µM).

In the case of `CC(=O)O[C@H]1C[C@@H]2CC[C@@H]3[C@H](CC[C@@]4(C)[C@H]3C[C@H]([N+]3(C)CCCCC3)[C@@H]4OC(C)=O)[C@@]2(C)C[C@@H]1N1CCCCC1`, the parasite load remaining in experiment [1] is 67.6% (inactive) and 50.8% (inactive). Further, the viability in [1] is 76.1% and 73.5%. Moreover, the fluorescence ratio in [2] and in experiment [5] was 1 (inactive) in each case. In addition, the inhibition in experiment [3] was -0.22% (inactive); in experiment [4], 5.91% (inactive). For the same compound, the nuclear beta-catenin stimulation in experiment [6] (at 10 µM) was -1.4% (inactive); in [6] (stimulation, at 2 µM), -1.2%.

Consider `C[C@H](NC(CCc1ccccc1)C(=O)O)C(=O)N1CCC[C@H]1C(=O)O` (some centres undefined), for which, in experiment [1], the parasite load remaining is 94.1% (inactive) and 49.6% (inactive). The viability in [1] is 70.8% and 156%. In addition, the inhibition in [7] is -5% (inactive); in [3], 1.19% (inactive); in experiment [4], 2.98% (inactive). Further, in experiment [8], the fluorescence ratio (interference) was 1 (inactive). The fluorescence ratio in experiment [2] was 1.07 (inactive); in experiment [5], 1 (inactive). Also, the z-score in experiment [9] is 0.126 (inactive). The nuclear beta-catenin stimulation in [6] (at 10 µM) was -0.9% (inactive); in [6] (stimulation, at 2 µM), -2.8%.

In the case of `O=P(O)(O)C(O)(Cc1cccnc1)P(=O)(O)O`, in experiment [1], the parasite load remaining was 12.3% (inactive) and 1.41% (inactive). Besides, the viability in experiment [1] is 96.3% and 95%. For the same compound, the nuclear beta-catenin stimulation in [6] (at 10 µM) is -1.2% (inactive); in experiment [6] (stimulation, at 2 µM) it was -0.8%.

For `Cn1c(NCCN(CCO)CCCc2ccc([N+](=O)[O-])cc2)cc(=O)n(C)c1=O`, the parasite load remaining in [1] was 109% (inactive) and 18.9% (inactive). In addition, the viability in experiment [1] was 77.5% and 73.5%. Besides, the fluorescence ratio in experiment [2] was 0.99 (inactive); in experiment [5], 0.97 (inactive). The inhibition in experiment [3] is 0.4% (inactive); in [4], 1.44% (inactive). In addition, in experiment [9], the z-score was 0.0586 (inactive). The nuclear beta-catenin stimulation in [6] (at 10 µM) was 0.1% (inactive); in experiment [6] (stimulation, at 2 µM), 0.3%.

For `C#C[C@]1(O)CC[C@H]2[C@@H]3[C@H](C)CC4=C(CCC(=O)C4)[C@H]3CC[C@@]21C`, the parasite load remaining in experiment [1] was 43.6% (inactive) and 8.38% (inactive). In addition, the viability in experiment [1] is 76.2% and 73.5%. Moreover, the fluorescence ratio in experiment [2] and in [5] was 0.99 (inactive) in each case. Besides, the inhibition in experiment [3] is 0.66% (inactive); in experiment [4] it was 1.18% (inactive). Besides, the nuclear beta-catenin stimulation in [6] (at 10 µM) was 7.4% (inactive); in experiment [6] (stimulation, at 2 µM), 0.8%.

For `Clc1ccc2nsnc2c1NC1=NCCN1`, the parasite load remaining in experiment [1] is 61.3% (inactive) and 52.1% (inactive). Besides, the viability in experiment [1] was 95.4% and 240%. Further, the inhibition was -3% (inactive) in experiment [7], -5% (inactive) in experiment [3] and -2.76% (inactive) in [4]. For the same compound, the fluorescence ratio (interference) in experiment [8] was 1 (inactive). Moreover, the fluorescence ratio in [2] was 1.05 (inactive); in [5], 0.99 (inactive). Also, the nuclear beta-catenin stimulation in experiment [6] (at 10 µM) is 0.6% (inactive); in experiment [6] (stimulation, at 2 µM), -0.6%.

`CC(C)c1ccc2oc3nc(N)c(C(=O)O)cc3c(=O)c2c1`: the parasite load remaining in experiment [1] is 196% (inactive). Also, the viability in experiment [1] is 67.7%. Also, the fluorescence ratio was 1.01 (inactive) in experiment [2] and 0.99 (inactive) in experiment [5]. In addition, the inhibition in experiment [3] was 2.77% (inactive); in experiment [4], 6.06% (inactive). For the same compound, in experiment [9], the z-score is 0.737 (inactive). Further, the nuclear beta-catenin stimulation was 0.2% (inactive) in [6] (at 10 µM) and -1.6% in experiment [6] (stimulation, at 2 µM).

As to `O=C(O)CCNC(=O)c1ccc(N=Nc2ccc(O)c(C(=O)O)c2)cc1`, in [1], the parasite load remaining was 105% (inactive) and 63.3% (inactive). The viability in experiment [1] is 90.8% and 75.1%. For the same compound, the results for the fluorescence ratio in experiment [2] and in experiment [5] were 0.93 (inactive) and 0.94 (inactive), respectively. Besides, the inhibition was -2.84% (inactive) in [3] and 1.97% (inactive) in [4]. Further, the result in [9] was inactive. The nuclear beta-catenin stimulation in [6] (at 10 µM) was 0.8% (inactive); in [6] (stimulation, at 2 µM) it was 0.3%.

In the case of `O=C1Nc2ccc(Cl)cc2[C@@](C#CC2CC2)(C(F)(F)F)O1`, in experiment [1], the parasite load remaining is 46.6% (inactive) and 8.97% (inactive). In experiment [1], the viability was 69% and 64.5%. In addition, the fluorescence ratio in experiment [2] and in experiment [5] was 0.99 (inactive) in each case. Besides, the inhibition in [3] is 5.15% (inactive); in experiment [4], 6.06% (inactive). In addition, in [9], the z-score was 0.939 (inactive). Besides, the nuclear beta-catenin stimulation was -0.8% (inactive) in experiment [6] (at 10 µM) and 3.6% in [6] (stimulation, at 2 µM).

For `COCc1c(C(C)C)nc(C(C)C)c(/C=C/[C@@H](O)C[C@@H](O)CC(=O)O)c1-c1ccc(F)cc1`, in experiment [1], the parasite load remaining is 149% (inactive) and 309% (inactive). In experiment [1], the viability was 53.2% and 109%. Also, the values for the fluorescence ratio in experiment [2] and in [5] were 1.03 (inactive) and 0.99 (inactive), respectively. The inhibition is -4.36% (inactive) in experiment [3] and -2.41% (inactive) in [4]. Also, the z-score in experiment [9] was -0.18 (inactive). For the same compound, the nuclear beta-catenin stimulation in [6] (at 10 µM) was 18.8% (active); in experiment [6] (stimulation, at 2 µM) it was 44.8%.
